Sampled rows, rich in hits. Any-hit rate of the full collection: about 3.5%.
TMEM16A act = activates or potentiates the mouse TMEM16A chloride channel; Q8BHY3; HEK293 TMEM16A/YFP-H148Q/I152L, iodide quench fluorescence; active compounds read low; B-score at 10 µM; hit rate 0.3% among 340,000;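 active = fluorescence-ratio B-score plate-corrected deviation score at least 3 library SD below zero, with starting fluorescence score within 5 deviations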;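 also: channel opened by trigger with iodide after compound preincubation; score built on the fluorescence ratio of max minus min over baseline; more negative score means more quench and so TMEM16A activation or potentiation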
Target sequence (Q8BHY3 whole entry, looked up): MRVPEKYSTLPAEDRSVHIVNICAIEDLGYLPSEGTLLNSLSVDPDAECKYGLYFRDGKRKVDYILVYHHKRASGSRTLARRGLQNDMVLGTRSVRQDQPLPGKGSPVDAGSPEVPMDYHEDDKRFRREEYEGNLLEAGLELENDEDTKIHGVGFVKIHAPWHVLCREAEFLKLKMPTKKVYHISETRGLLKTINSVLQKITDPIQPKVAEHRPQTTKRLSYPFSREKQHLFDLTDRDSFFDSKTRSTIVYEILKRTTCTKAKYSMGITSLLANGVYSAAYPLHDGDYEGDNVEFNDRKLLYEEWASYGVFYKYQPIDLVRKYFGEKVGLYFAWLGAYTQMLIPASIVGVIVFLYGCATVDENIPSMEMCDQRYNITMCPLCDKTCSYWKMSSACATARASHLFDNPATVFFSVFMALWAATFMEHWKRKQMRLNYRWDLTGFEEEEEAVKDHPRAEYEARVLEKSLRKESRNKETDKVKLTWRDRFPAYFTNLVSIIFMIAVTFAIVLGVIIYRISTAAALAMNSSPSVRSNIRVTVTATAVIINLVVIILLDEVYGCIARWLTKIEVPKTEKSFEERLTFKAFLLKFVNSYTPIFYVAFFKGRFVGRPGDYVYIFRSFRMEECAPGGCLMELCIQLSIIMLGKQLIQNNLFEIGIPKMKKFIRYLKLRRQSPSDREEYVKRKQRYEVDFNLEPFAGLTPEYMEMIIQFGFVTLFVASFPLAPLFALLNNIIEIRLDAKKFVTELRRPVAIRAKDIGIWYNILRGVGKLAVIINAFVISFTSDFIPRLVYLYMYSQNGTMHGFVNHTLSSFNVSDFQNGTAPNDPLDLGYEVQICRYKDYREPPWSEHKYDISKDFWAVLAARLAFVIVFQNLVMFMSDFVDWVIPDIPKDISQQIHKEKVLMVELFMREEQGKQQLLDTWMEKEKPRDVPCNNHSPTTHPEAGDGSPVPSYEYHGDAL
KCNK9 inh = inhibitors of human KCNK9 two-pore domain potassium channel; Q9NPC2; HEK293 KCNK9, FluxOR thallium flux fluorescence; active compounds read low; B-score at 10 µM; hit rate 1.2% among 310,000;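 active = ratio B-score over 3 SD below the library mean, with starting fluorescence within 5 SD of its mean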;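 also: negative B-score means less thallium flux so channel inhibition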
KCNK3 inh = human KCNK3 channel inhibition, primary screen; AID 602410; B-score at 10 µM; O14649; hit rate 0.84% among 340,000; CHO-KCNK3 thallium flux, FluxOR fluorescence; active compounds read low;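 active = B-score under library mean minus 4 SD, starting fluorescence ratio at most library mean plus 5 SD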;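 also: more negative B-score means stronger inhibition of thallium flux through KCNK3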
Kir21 block = Kir2.1 (mouse) channel inhibition; P35561; HEK293-Kir2.1, FluxOR thallium flux fluorescence; active compounds read low; B-score at 10 µM; hit rate 0.85% among 310,000; AID 1672;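 active = fluorescence ratio B-score at or below minus 3 SD of library scores, with starting-brightness B-score within 2 SD, cut at about -4.2 in these data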;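 also: channel flux triggered by added potassium and thallium sulfate stimulus; B-score of peak minus minimum fluorescence over baseline after thallium stimulus; more negative B-score means stronger Kir2.1 block with less thallium influx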
ANO1 block = blocks the mouse calcium-activated chloride channel TMEM16A; Q8BHY3; HEK293 TMEM16A/YFP iodide influx fluorescence, ionomycin; normalized B-score (activity score, 25-100; higher = stronger inhibition) at 10 µM; hit rate 1.2% among 310,000; AID 588511;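 active = ratio plate-corrected score three or more library SD toward inhibition, starting fluorescence score within five deviations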;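 also: score derived from kinetic fluorescence span divided by baseline fluorescence per well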
TMEM16A reconf = re-confirmation of mouse TMEM16A chloride channel inhibitors; shares compounds with ANO1 block; HEK293 TMEM16A/YFP-H148Q, iodide quench fluorescence; ionomycin added to raise cell calcium; inhibition, % at 10 µM; hit rate 39% among 2,300;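 active = mean duplicate percent inhibition, scaled so buffer wells are 0 and the reference blocker 100, over three buffer SD above buffer mean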
TMEM16A Ca cntr = counter-screen for TMEM16A inhibitors: effect on calcium mobilization; shares compounds with ANO1 block; TMEM16A/YFP HEK293, Fluo4 calcium mobilization; calcium response (% of ionomycin), % at 10 µM; hit rate 2% among 2,300; AID 652231;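 active = duplicate-averaged calcium signal over 20% of the ionomycin maximum, relative to buffer baseline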;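 also: each well's signal is peak minus trough fluorescence divided by its pre-addition baseline; 0% = buffer wells and 100% = ionomycin wells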
Parental YFP cnt = counter-screen for TMEM16A inhibitors: effect in parental YFP-HEK293 cells; shares compounds with ANO1 block; iodide YFP quench, ionomycin; YFP ratio F(max-min)/F0 at 10 µM; 2,300 tested, under 10 active; AID 652233;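 active = yellow fluorescent protein signal ratio exceeding the buffer control mean by over 5 SD of those controls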;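 also: ratio is mean of duplicate wells from kinetic YFP trace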
ClC-1 rat inh = rat ClC-1 inhibition, TMEM16A specificity screen; shares compounds with ANO1 block; AID 652236; CHO ClC-1-YFP, iodide influx fluorescence quench; iodide control reads 0, buffer control 100; ratio percent, % at 10 µM; 2,300 tested, under 10 active;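 active = duplicate-mean ratio percent above the mean of iodide-only control wells, which defines zero, plus 5 of their SD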;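 also: higher percent means stronger block of ClC-1 iodide influx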
* hit, by the source's call; i = inactive; . = not tested or not shown.

SMILES	TMEM16A act	KCNK9 inh	KCNK3 inh	Kir21 block	ANO1 block	TMEM16A reconf	TMEM16A Ca cntr	Parental YFP cnt	ClC-1 rat inh
CN1c2ccccc2-c2nc3ccccc3n2C1c1ccncc1 (stereo not drawn)	i	i	i	0.03	i	.	.	.	.
FC(F)(F)c1ccc(N2CCN(c3cc(-c4ccccc4)nc4ncnn34)CC2)nc1	i	i	i	1.25	100*	35.5%*	i	-0.791	-20.0
CCCc1nc2c(sc3nc4c(cc32)COC(C)(C)C4)c(=O)n1Cc1ccco1	i	i	i	0.53	25*	47.0%*	i	-1.15	-13.0
O=C(COC(=O)CC(c1ccccc1)c1ccccc1)Nc1cccc(F)c1	i	i	i	1.55	i	.	.	.	.
COc1cccc(-c2cc3onc(-c4ccccc4)c3c(=O)n2C)c1	i	.	i	.	25*	i	i	-0.911	-19.0
O=C(Nc1ccc(F)cc1F)c1cc(-c2ccco2)on1	i	i	i	0.09	100*	i	i	-1.23	-5.5
CCOc1ccc(C(=O)C2CCN(C(=O)c3ccc([N+](=O)[O-])cc3)CC2)cc1	i	i	i	0.43	i	.	.	.	.
C/C(CC(=O)Nc1ccccc1F)=N\NC(=O)Cc1ccc(Cl)cc1	i	i	i	-0.77	i	.	.	.	.
CCC(=NCCc1c(C)[nH]c2ccc(OC(F)(F)F)cc12)C1=C(O)CC(c2ccccc2)CC1=O (stereo not drawn)	i	i	i	2.49	i	.	.	.	.
O=C(O)CCCN1C(=O)/C(=C/c2cn(-c3ccccc3)nc2-c2cccs2)SC1=S	i	i	i	-0.36	.	.	.	.	.
O=c1cc(N2CCCCC2)c(-c2ccccc2)n[nH]1	i	i	i	-0.73	i	.	.	.	.
O=C(Nc1ccc(F)cc1)c1ccccc1NS(=O)(=O)N1CCCC1	i	i	i	0.51	25*	27.5%*	i	-1.19	-6.0
N#CCC(=O)Nc1ccc(C(=O)OCC(=O)Nc2ccccc2-c2ccccc2)cc1	i	i	i	-0.19	100*	i	i	-1.09	-10.0
O=C(O)C1C2CCC(C2)C1C(=O)NCCc1ccccc1 (stereo not drawn)	i	i	i	-0.8	i	.	.	.	.
CCN(CCNC(=O)c1ccc(C#N)cc1)c1cccc(C)c1	i	i	i	-5.32	i	.	.	.	.
CN1CCN(CCCNC(=S)Nc2ccc(F)c(Cl)c2)CC1	i	i	i	2.74	i	.	.	.	.
CCOC(=O)/C(=C\Nc1ccccc1C(F)(F)F)Sc1ncc(C(F)(F)F)cc1Cl	i	i	i	0.08	i	.	.	.	.
O=C(NCCC(=O)N1CCC2(CC1)NCCc1[nH]cnc12)c1cccc(Br)c1	i	i	i	-0.07	i	.	.	.	.
O=C(Nc1nc(-c2nc3ccccc3s2)cs1)c1ccco1	i	i	i	-0.31	i	.	.	.	.
CCN(C(=O)COC(=O)c1cnc(C)cn1)C1CCCCC1	i	i	i	2.19	100*	i	i	-1.19	-0.5
COc1ccc(-c2noc(CN(C(=O)c3cccs3)C(C)C)n2)cc1	i	i	i	-0.01	100*	i	i	-0.957	1.0
COc1ccc(Cc2nc(C(=O)Nc3ccc(F)cc3)cs2)cc1	i	i	i	-0.01	100*	26.5%*	i	-0.711	-8.5
O=C(NN1C(=O)C2C3C=CC(C3)C2C1=O)c1cccc(Cl)c1 (stereo not drawn)	i	i	i	-0.29	i	.	.	.	.
O=C(CSc1n[nH]c(-c2ccccc2O)n1)NC1CCCCC1	i	i	i	0.05	100*	i	i	-1.27	11.5
